A number with no mark means an inactive call. The call rests on the fitted dose curve; in most records, active means well fitted curve in the direction sought with a large enough effect; inconclusive means small, poorly fitted or top-dose-only effect, or effect the other way, or another doubt; inactive means no such curve, though single readings can be large or run the other way.
experiment: Inducers of the Endoplasmic Reticulum Stress Response (ERSR) in human glioma: Validation (AID 504836); conditions: human glioma cells, ER stress response reporter; series mostly up to 38.3 µM; activation: at the top concentration; further: 0% is about no effect
Summary of the method: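 Stably transfected U87-MG human glioma cells carrying a GRP78-based luminescent sensor were seeded at 1000 cells/well, pin-dosed with compounds and incubated 16 h. Luciferase reagent was then added, and end-point luminescence was read after 10 min at room temperature.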

SMILES | activation [%]
CC/C(=C(\c1ccccc1)c1ccc(OCCN(C)C)cc1)c1ccccc1 | -1.38
Cc1cccc(C)c1OCC(C)N (stereo not given) | -5.14
CN(Cc1cnc2nc(N)nc(N)c2n1)c1ccc(C(=O)N[C@@H](CCC(=O)O)C(=O)O)cc1 | -1.01
Nc1ncn([C@@H]2O[C@H](CO)[C@@H](O)[C@H]2O)c(=O)n1 | -7.34
COc1cc2nc(N3CCN(C(=O)c4ccco4)CC3)nc(N)c2cc1OC | -0.623
O=C(CCCN1CCC(O)(c2ccc(Cl)cc2)CC1)c1ccc(F)cc1 | 1.14
Cn1ccc2cc3c(cc21)CCN3C(=O)Nc1cccnc1 | -3.19
CN(C)CCC=C1c2ccccc2C=Cc2ccccc21 | -3.4
CCC1(c2ccccc2)C(=O)NCNC1=O | -2.39
CN(C)CCOC(C)(c1ccccc1)c1ccccn1 (stereo not given) | -1.27
COCCCC/C(=N\OCCN)c1ccc(C(F)(F)F)cc1 | -0.72
CN(C)CCCN1c2ccccc2Sc2ccc(Cl)cc21 | 2.13
CCCCc1oc2ccccc2c1C(=O)c1cc(I)c(OCCN(CC)CC)c(I)c1 | -1.55
OCCN(CCO)c1nc(N2CCCCC2)c2nc(N(CCO)CCO)nc(N3CCCCC3)c2n1 | -3.53
COc1cc2nc(N3CCN(C(=O)C4COc5ccccc5O4)CC3)nc(N)c2cc1OC (stereo not given) | -3
NC12CC3CC(CC(C3)C1)C2 | -0.889
CCCN1C[C@H](CSC)C[C@@H]2c3cccc4[nH]cc(c34)C[C@H]21 | -0.831
CC(C(=O)O)c1cccc(C(=O)c2ccccc2)c1 (stereo not given) | -1.11

SMILES | activation [%]
COc1ccccc1OCC(O)CN1CCN(CC(=O)Nc2c(C)cccc2C)CC1 (stereo not given) | 1.07
Cc1ccccc1C(OCCN(C)C)c1ccccc1 (stereo not given) | 0.754
CC(=O)CCCCn1c(=O)c2c(ncn2C)n(C)c1=O | -0.786
Cn1cnc([N+](=O)[O-])c1Sc1ncnc2nc[nH]c12 | -1.08
COc1cc2nc(N3CCN(C(=O)C4CCCO4)CC3)nc(N)c2cc1OC (stereo not given) | 1.66
CC(C)NCC(O)COc1ccc(CCOCC2CC2)cc1 (stereo not given) | -0.458
CN(C)CC[C@@H](c1ccc(Br)cc1)c1ccccn1 | -4
CN/C(=C\[N+](=O)[O-])NCCSCc1ccc(CN(C)C)o1 | 0.197
COC(=O)Nc1nc2ccc(C(=O)c3cccs3)cc2[nH]1 | -2.66
O=C1CCc2cc(OCCCCc3nnnn3C3CCCCC3)ccc2N1 | -0.449
C[C@H]1c2cccc(O)c2C(O)=C2C(=O)[C@]3(O)C(O)=C(C(N)=O)C(=O)[C@@H](N(C)C)[C@@H]3[C@@H](O)[C@@H]21 | 5.6
NC(=O)c1cn(Cc2c(F)cccc2F)nn1 | -1.98
CN1CCN(C2=Nc3ccccc3Oc3ccc(Cl)cc32)CC1 | -4.01
CC#C[C@]1(O)CC[C@H]2[C@@H]3CCC4=CC(=O)CCC4=C3[C@@H](c3ccc(N(C)C)cc3)C[C@@]21C | -0.257
O=C1CCC(N2C(=O)c3ccccc3C2=O)C(=O)N1 (stereo not given) | -1.55
Cc1cn[nH]c1 | -1.52
CC12CC3CC(C)(C1)CC(N)(C3)C2 | -2.99

From PubChem BioAssay (NCATS)
